PubChem BioAssay AID624132 (Broad Institute, 2012)
Hit rate of the full screen: of about 1,600 compounds, about 1,500 (94%) were called active. So high a share suggests a set chosen from earlier hits. The list is a sample of the results. Results with a measured potency or affinity are listed apart. Inconclusive results are not listed. Unmarked numbers belong to inactive results.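 How the source made its calls: active means signal drop with fitted half-maximal concentration at most twice the top valid dose for that sample; inconclusive means flat fit between 30 and 70% inhibition, or poor curve fit; inactive means the rest.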

Experiment: reduction of Shn3 3'UTR-driven luciferase in osteoblasts – cell-based, Clone20 osteoblasts, firefly luciferase, cherry-picked, dose response (AID 624132)
Details: Clone20 osteoblast Shn3 3'UTR firefly luciferase, 24 h; series mostly up to 35 µM
In the case of `CC(Cc1cccs1)NC(=O)Nc1ccc(F)cc1` (stereo not given), the activity change, negative = inhibition is reported as “inactive”. With `CCN1C(=O)[C@H]2[C@@H](c3ccc(-c4ccc(OC)cc4)cc3)N3CCC[C@@]3(C(=O)OC)[C@H]2C1=O` the activity change, negative = inhibition was “inactive”. In the case of `COc1ccc(N(C)C(=O)c2ccc3snnc3c2)cc1`, the activity change, negative = inhibition is reported as “inactive”. With `CC(=O)N1N=C(c2ccccc2)OC1c1ccc([N+](=O)[O-])s1` (stereo not given) the activity change, negative = inhibition was “inactive”. In the case of `Fc1ccccc1N1CCN(Cc2nc(-c3ccccc3)no2)CC1`, the activity change, negative = inhibition is reported as “inactive”. In the case of `O=C(COC(=O)/C=C/c1ccc(OC(F)F)cc1)Nc1ccc2[nH]c(=O)[nH]c2c1`, the activity change, negative = inhibition is reported as “inactive”. For `CCOc1ccc(NS(=O)(=O)c2cc(C(=O)NCCN3CCOCC3)ccc2C)cc1`, the activity change, negative = inhibition was “inactive”. With `COCc1nn2c(N)c(C#N)cnc2c1-c1ccccc1` the activity change, negative = inhibition was “inactive”. With `NC(=O)NC(CC(=O)NCCc1ccccn1)c1ccccc1Cl` (stereo not given) the activity change, negative = inhibition was “inactive”. In the case of `CCOC(=O)c1[nH]c(C)c(/C(O)=C2\C(=O)C(=O)N(CCCN3CCOCC3)C2c2cccs2)c1C` (stereo not given), the activity change, negative = inhibition is reported as “inactive”. For `Cc1cc(-n2c(C)cc(C(=O)CSc3nncn3C)c2C)no1`, the activity change, negative = inhibition was “inactive”. With `CSCCC(NC(=O)c1ccccc1)C(=O)OCC(=O)N(C)CCC#N` (stereo not given) the activity change, negative = inhibition was 5.19% [at 8 µM]. For `COc1ccc(C(=O)OCC(=O)Nc2ccc3[nH]c(=O)[nH]c3c2)cc1`, the activity change, negative = inhibition was “inactive”. For `Cc1csc(=O)n1CCC(=O)N(C)Cc1c(F)cccc1Cl`, the activity change, negative = inhibition was “inactive”. For `COc1ccc(C(=O)OCC(=O)Nc2ncc([N+](=O)[O-])s2)cc1OC`, the activity change, negative = inhibition was “inactive”. In the case of `OC(c1ccccc1)C(O)C(c1ccccc1)N1CCCCC1` (stereo not given), the activity change, negative = inhibition is reported as “inactive”. For `CCCOc1ccc2oc(=O)c3c(c2c1)CCCN3C(=O)CN1CCN(c2ncccn2)CC1`, the activity change, negative = inhibition was “inactive”. For `COc1ccc(N2C(=O)C(CC(=O)Nc3ccccc3)N(Cc3ccc(OC)c(OC)c3)C2=O)cc1` (stereo not given), the activity change, negative = inhibition was “inactive”. For `CSc1cccc(NC(=O)N2CCCC(CNS(=O)(=O)Cc3ccccc3)C2)c1` (stereo not given), the activity change, negative = inhibition was “inactive”. With `CCn1cc(CNCc2cn(-c3ccccc3C)nc2-c2ccc(OC)c(F)c2)cn1` the activity change, negative = inhibition was “inactive”. With `CC(C)(C)N(Cc1ccccc1)C(=O)COC(=O)CCc1c[nH]c2ccccc12` the activity change, negative = inhibition was “inactive”. With `Oc1c(C(c2cccs2)N2CCC3(CC2)OCCO3)sc2ncnn12` (stereo not given) the activity change, negative = inhibition was “inactive”. For `COc1ccc(S(=O)(=O)NCCC(=O)OCC(=O)NC2CC2)cc1`, the activity change, negative = inhibition was “inactive”. With `CC1=NN(c2cccc([N+](=O)[O-])c2)C(=O)C1` the activity change, negative = inhibition was “inactive”. With `CN=C1c2cc3cc(OC)ccc3n2CCN1Cc1ccccc1` the activity change, negative = inhibition was “inactive”. In the case of `Cc1noc(C)c1COC(=O)[C@@H](NC(=O)c1ccccc1)C(C)C`, the activity change, negative = inhibition is reported as “inactive”. With `CCCCC[C@H]1CN(Cc2ccc(OC)cc2)C(=O)[C@@H]1CC(=O)NCc1ccccc1` the activity change, negative = inhibition was “inactive”. For `Cc1ccc(NC(=O)CN(C)C(=O)COc2cc(F)ccc2[N+](=O)[O-])cc1`, the activity change, negative = inhibition was “inactive”. With `Cc1cc(C)cc(C(=O)NCC(=O)OCC(=O)NCC(F)(F)F)c1` the activity change, negative = inhibition was “inactive”. In the case of `Nc1c(Br)cc2c(c1Br)C(O)c1ccccc1-2` (stereo not given), the activity change, negative = inhibition is reported as “inactive”. With `O=C(CSc1nnc(Nc2ccccc2)s1)NC1CCS(=O)(=O)C1` (stereo not given) the activity change, negative = inhibition was “inactive”. With `CN(C(=O)CSc1nc(-c2cccs2)nc2ccccc12)C1CCS(=O)(=O)C1` (stereo not given) the activity change, negative = inhibition was “inactive”. With `CN(CC(=O)NCc1ccc2c(c1)OCO2)S(=O)(=O)c1ccc(Br)s1` the activity change, negative = inhibition was “inactive”. For `Cn1cccc1Cc1nnc(SCC(=O)NCCc2ccccc2)n1-c1ccc(F)cc1`, the activity change, negative = inhibition was “inactive”. With `O=C(NC(NC(=S)Nc1c(Cl)cc(Cl)cc1Cl)C(Cl)(Cl)Cl)OCc1ccccc1` (stereo not given) the activity change, negative = inhibition was “inactive”. In the case of `COc1ccc(-c2nnn(CC(=O)Nc3ccc4c(c3)OCCO4)n2)cc1OC`, the activity change, negative = inhibition is reported as “inactive”. For `O=C(CSc1nc(C(F)(F)F)cc(=O)[nH]1)N1CCCC1`, the activity change, negative = inhibition was “inactive”. In the case of `Cc1nc2ncnn2c(C)c1Cc1cccc(F)c1`, the activity change, negative = inhibition is reported as “inactive”. In the case of `CCOC(=O)C1CCN(C(=O)C(C)N(c2ccc(Oc3ccccc3)cc2)S(C)(=O)=O)CC1` (stereo not given), the activity change, negative = inhibition is reported as “inactive”. With `CCOc1ccc(Br)cc1C1=CC(=O)C[C@H](c2ccc(OC)cc2)C1` the activity change, negative = inhibition was “inactive”. With `COc1ccccc1-n1ccnc(SCC(=O)NCc2ccccc2Cl)c1=O` the activity change, negative = inhibition was “inactive”. With `Cc1ccc(NC(=O)NCCCN2CCOCC2)cc1` the activity change, negative = inhibition was “inactive”. In the case of `Nc1cc(=O)[nH]c(SCC(=O)Nc2cccc([N+](=O)[O-])c2)n1`, the activity change, negative = inhibition is reported as “inactive”. For `CCOC(=O)C1=C(C)N(CCCC(=O)O)C(=O)NC1c1ccc2ccccc2c1` (stereo not given), the activity change, negative = inhibition was “inactive”. In the case of `CCc1c(O)nc(SCC(=O)Nc2ccccc2)n(-c2ccccc2)c1=O`, the activity change, negative = inhibition is reported as “inactive”. With `O=C(CN1C(=O)C2CCCCC2C1=O)NC1CCCc2ccccc21` (stereo not given) the activity change, negative = inhibition was “inactive”. For `Cc1cc(Sc2ccc([N+](=O)[O-])cn2)ccc1Br`, the activity change, negative = inhibition was “inactive”. In the case of `Cc1ccc(S(=O)(=O)N2CCCCC2)cc1NS(=O)(=O)c1ccccc1F`, the activity change, negative = inhibition is reported as “inactive”. With `O=c1c2ccccc2c(C=Nc2ccccc2O)c(O)n1-c1nccs1` the activity change, negative = inhibition was “inactive”. In the case of `COc1ccccc1-n1c(SCC(=O)Nc2cc(C)on2)nc2c(c1=O)SCC2`, the activity change, negative = inhibition is reported as “inactive”. With `O=S(=O)(c1ccc(Cl)cc1)n1ccc2cccnc21` the activity change, negative = inhibition was “inactive”. For `O=C(NCCCn1ccnc1)C(=O)NCC1OCCCN1S(=O)(=O)c1ccccc1` (stereo not given), the activity change, negative = inhibition was “inactive”. In the case of `O=C(NCCNC(=O)Oc1cccc2ccccc12)Oc1cccc2ccccc12`, the activity change, negative = inhibition is reported as “inactive”. For `O=C(CSc1nc2ncc(Cl)cc2[nH]1)N1CCOCC1`, the activity change, negative = inhibition was “inactive”. In the case of `C[C@@H]1CC=C[C@H]2[C@H]1C(=O)N(Cc1ccccc1)[C@H]2c1cccc([N+](=O)[O-])c1`, the activity change, negative = inhibition is reported as “inactive”. In the case of `CC(=O)Nc1sc2c(c1-c1nc3ccccc3s1)CCN(C(C)C)C2`, the activity change, negative = inhibition is reported as “inactive”. With `COc1cc(C(=O)OCC(=O)NC2CCCCCC2)ccc1OCC(C)C` the activity change, negative = inhibition was “inactive”. In the case of `Cc1ccc(NC(=O)C2CCCN(S(=O)(=O)c3c(C)noc3C)C2)cc1` (stereo not given), the activity change, negative = inhibition is reported as “inactive”. In the case of `CCO[C@@H]1OC(C(=O)NC2CC2)=C[C@H](c2coc3ccccc3c2=O)[C@H]1CCCO`, the activity change, negative = inhibition is reported as “inactive”. For `O=C(Nc1cccc(S(=O)(=O)NC2=NCCC2)c1)C1CC(=O)N(c2ccc3c(c2)OCCO3)C1` (stereo not given), the activity change, negative = inhibition was “inactive”. For `CCOC(=O)CNC(=O)C1(NC(=O)CNC(=O)OCc2ccccc2)CCCC1`, the activity change, negative = inhibition was “inactive”. In the case of `O=C(NNc1ccccc1)C(=O)NNS(=O)(=O)c1ccc(CCCl)cc1`, the activity change, negative = inhibition is reported as “inactive”. With `Cc1ccc(C(=O)N2CCN(C)CC2)cc1S(=O)(=O)N1CCCCCC1` the activity change, negative = inhibition was “inactive”. With `CCN(CC)S(=O)(=O)c1ccc(N(C)Cc2cccc(OC)c2OC)nc1` the activity change, negative = inhibition was “inactive”. For `Cc1cc(C(=O)Cn2cnc3cc(F)ccc3c2=O)c(C)n1C1CC1`, the activity change, negative = inhibition was “inactive”. With `COc1ccc(S(=O)(=O)N2CCOCC2)cc1NC(=O)COC(=O)CC1CC2CCC1C2` (stereo not given) the activity change, negative = inhibition was “inactive”. With `COc1cc(OC)cc(C(=O)OCC(=O)Nc2ccc(F)cc2F)c1` the activity change, negative = inhibition was “inactive”. With `Fc1ccccc1N=C1NN=C(c2ccccc2)CS1` the activity change, negative = inhibition was “inactive”. With `Nc1nc(=S)[nH]c2c1C1(CCCCC1)Cc1ccccc1-2` the activity change, negative = inhibition was “inactive”. For `CCCCCCC#Cc1ccc2c(c1)COc1c3ccccc3nn1-2`, the activity change, negative = inhibition was “inactive”. With `O=C1N/C(=C/c2ccc(N3CCOCC3)o2)C(=O)N1c1ccccc1` the activity change, negative = inhibition was “inactive”. With `Cc1ccccc1N/C(=N/S(=O)(=O)c1ccccc1)c1ccc(F)cc1` the activity change, negative = inhibition was “inactive”. With `C[C@@H]1CN([C@H](C)CO)C(=O)CCCn2nncc2CO[C@H]1CN(C)S(=O)(=O)c1ccc2c(c1)OCCCO2` the activity change, negative = inhibition was “inactive”. With `C[C@@H]1CN([C@H](C)CO)C(=O)c2cc(Br)cnc2O[C@H]1CN(C)C(=O)Cc1ccncc1` the activity change, negative = inhibition was “inactive”. With `Cc1cc(C)n(-c2cc(-n3nc(C)cc3C)ncn2)n1` the activity change, negative = inhibition was “inactive”. With `OCCNc1nc(Nc2ccc(Cl)cc2)nc(N2CCCC2)n1` the activity change, negative = inhibition was “inactive”. For `COc1c(C)cc(C(=O)C2CCCN(C(=O)c3cccc(-n4cccn4)c3)C2)cc1C` (stereo not given), the activity change, negative = inhibition was “inactive”. For `CC1CCN(C(=O)c2ccc(N3C(=O)C4CCC(C)CC4C3=O)cc2)CC1` (stereo not given), the activity change, negative = inhibition was “inactive”. In the case of `O=C(Cc1ccccc1)NCCS(=O)c1ccc(Cl)cc1` (stereo not given), the activity change, negative = inhibition is reported as “inactive”. With `CSc1nnc(-c2ccco2)n1-c1ccccc1` the activity change, negative = inhibition was “inactive”. With `CCn1nnc2cc(C(=O)Nc3cc(Cl)ccc3C)ccc21` the activity change, negative = inhibition was “inactive”. With `O=C(CSc1nc2[nH]ncc2c(=O)[nH]1)Nc1ccccc1C(F)(F)F` the activity change, negative = inhibition was “inactive”. In the case of `CC(C)c1c(O)c2c(n(-c3ccccc3)c1=O)CCCC2`, the activity change, negative = inhibition is reported as “inactive”. For `Cc1ccc(C(=O)Nc2ccc3c(c2)C(=O)N(CC2CCCO2)C3=O)cc1` (stereo not given), the activity change, negative = inhibition was “inactive”. With `O=C(CCS(=O)(=O)c1ccccc1)Nc1nc2c(s1)CCCC2` the activity change, negative = inhibition was “inactive”.
